Only some compounds are listed: those with a hit (about 27% of all), similar ones and a draw of the others.
CYP2C19 inhib = blocks human cytochrome P450 2C19 | CYP2C19 Supersomes, luciferin-H EGE luminescence, 30 min | inhibition, % at 5 µM | P33261 | hit rate 21% among 96,000;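 active means CYP2C19 inhibition above a set limit at 5 µM in the primary screen, cut at about 50% in these data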;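 further: plate controls were negative control wells for no effect and 2.5 mM tranylcypromine positive control for full effect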
Target sequence (P33261 whole entry, looked up): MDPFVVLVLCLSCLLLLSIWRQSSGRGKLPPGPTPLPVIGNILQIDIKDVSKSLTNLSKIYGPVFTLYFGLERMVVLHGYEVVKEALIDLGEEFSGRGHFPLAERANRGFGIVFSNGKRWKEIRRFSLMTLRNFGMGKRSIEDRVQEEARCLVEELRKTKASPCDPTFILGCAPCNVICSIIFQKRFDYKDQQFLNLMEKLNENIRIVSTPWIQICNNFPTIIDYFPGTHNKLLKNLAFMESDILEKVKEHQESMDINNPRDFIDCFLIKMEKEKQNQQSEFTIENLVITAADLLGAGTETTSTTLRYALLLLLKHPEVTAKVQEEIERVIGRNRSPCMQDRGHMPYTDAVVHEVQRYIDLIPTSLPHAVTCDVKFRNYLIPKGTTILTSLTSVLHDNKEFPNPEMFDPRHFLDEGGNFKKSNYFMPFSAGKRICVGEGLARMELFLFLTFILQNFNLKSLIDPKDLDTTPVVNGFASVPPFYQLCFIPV
CYP2C9 act = CYP2C9 (human) activation | P11712 | recombinant CYP2C9, luciferin-H conversion, luminescence; hits give high values; factor 1 = untreated enzyme, 0 = blocked | activation factor at 5 µM | hit rate 1.4% among 96,000;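 active means activation factor of 2 or more for CYP2C9 at a 5 µM dose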;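 further: 0 = sulfaphenazole-blocked wells and 1 = vehicle-only wells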
CYP2C9 inh = inhibitors of human CYP2C9 | inhibition, % at 5 µM | P11712 | CYP2C9 Supersomes, luciferin-H conversion, luminescence | hit rate 20% among 96,000 | AID 777;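 active means blocking of liver enzyme CYP2C9 beyond about 50% at 5 µM, limit read from the data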
sEH activator = activators of human soluble epoxide hydrolase; P34913; activation, % at 2 µM; AID 717; hit rate 0.04% among 91,000; purified human sEH enzymatic activity, activator screen; in the data active means activation above about 37%
sEH inh = blocks human soluble epoxide hydrolase activity. P34913. recombinant human sEH enzymatic activity assay. inhibition, % at 2 µM. hit rate 0.34% among 91,000; in the data active means inhibition above about 80%
CYP2C19 activ = increases human CYP2C19 enzyme activity. recombinant CYP2C19, luciferin-H EGE luminescence; hits give high values; 0 = fully inhibited enzyme, 1 = untreated enzyme. activation factor at 5 µM. 96,000 tested, under 10 active. AID 1025;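 active means activation factor of at least 2 at 5 µM in the primary screen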;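 further: 0 = wells with 2.5 mM tranylcypromine and 1 = vehicle-only wells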
Active calls of the source: *; / = no result given.

SMILES	CYP2C19 inhib	CYP2C9 act	CYP2C9 inh	sEH activator	sEH inh	CYP2C19 activ
COc1ccc(CCNC(=O)CC2COc3ccccc3O2)cc1OC (stereo unspecified)	97*	0	97*	-33	32	0
CCC(C)(C(=O)NC1CCCCC1)N(C)C(=O)c1ccccn1 (stereo unspecified)	-4	1	-4	2	0	1
Cc1noc(C)c1C(=O)OCC(=O)c1ccc[nH]1	48	0.2	85*	16	-18	0.5
CCn1cc(/C=N\NC(=O)c2csc3ccccc23)c(C)n1	8	0.9	10	-56	57	0.9
COCCn1c(COc2ccc(OC)cc2)nc2ccccc21	92*	0.7	35	-18	19	0.1
CC1CC1C(=O)Nc1nc(-c2ccccc2)cs1 (stereo unspecified)	16	0.6	40	-3	5	0.8
O=C(CSc1nnc2ccccn12)Nc1ncc(Cl)cc1Cl	-1	1.1	-7	14	-14	1
Cc1c(C(=O)OCc2ccccc2)[nH]c2c1C(=O)CC(c1ccco1)C2 (stereo unspecified)	47	0.1	89*	/	/	0.5
O=C(OCC(=O)N(C1CCCCC1)C1CCCCC1)c1cnccn1	54*	1.1	-6	/	/	0.5
CCN(C(=O)c1cn(C)c(=O)c2cc(OC)c(OC)cc12)c1cc(OC)ccc1OC	-3	1	-2	/	/	1
O=C(c1cc2ccccc2oc1=O)N1CCN(Cc2ccc3c(c2)OCO3)CC1	24	1.2	-20	/	/	0.8
CCOc1ccc(C)cc1S(=O)(=O)N1CCCCC1	66*	1.9	-94	17	-19	0.3
CCCSc1nc(=O)n2cccc(C)c2n1	0	0.8	19	-3	2	1
O=C(OCCN1C(=O)c2ccccc2C1=O)c1cccc(OC(F)F)c1	90*	0.7	26	/	/	0.1
CCOC(=O)C1=C(C)N(c2nonc2NC(C)=O)C(N)=C(C#N)C1c1ccccc1F (stereo unspecified)	73*	0.3	73*	-8	7	0.3
CC1CC(NC(=O)c2ncn[nH]2)CC(C)(C)C1 (stereo unspecified)	16	1.1	-8	4	0	0.8
O=C(CN1C(=O)C2C3C=CC(C3)C2C1=O)NCc1ccc2c(c1)OCO2 (stereo unspecified)	27	0.9	15	7	-6	0.7
O=C(O)C1CCC(=O)N1C1CCCC1 (stereo unspecified)	0	1.1	-11	/	/	1
Cc1cccc(OCC(=O)Nc2ccccc2N2CCN(C(=O)C(C)C)CC2)c1C	30	0.4	56*	-3	-1	0.7
O=C(C1CC1)N1CCc2cc(S(=O)(=O)N3CCCc4ccccc43)ccc21	15	0.5	47	/	/	0.8
C=CCN1C(=O)N(/C=C/C)c2cccc3cccc1c23	18	0.8	18	4	-6	0.8
COc1ccccc1NC(=O)N(Cc1ccco1)Cc1cc2ccc(C)c(C)c2[nH]c1=O	22	0.4	64*	-7	7	0.8
CN(NC(=O)c1ccc(Cl)cc1)c1cccc(Cl)n1	56*	1.2	-22	-13	10	0.4
COc1ccc(Cn2c(N)c(C#N)c3nc4ccccc4nc32)cc1OC	90*	0.3	67*	-4	4	0.1
CCOC(=O)c1ccccc1NC(=O)c1cccc(F)c1	19	1.1	-11	-14	15	0.8
SMILES	CYP2C19 inhib	CYP2C9 act	CYP2C9 inh	sEH activator	sEH inh	CYP2C19 activ
CCC(=O)Nc1c(-c2cccs2)c(=O)c2ccccc2n1C	-1	0.9	12	7	-6	1
COc1ccc(C2C3=C(N=C4SCC(=O)N42)c2ccccc2CC3)cc1OC (stereo unspecified)	39	0.5	54*	5	-7	0.6
Cc1nn(Cc2c(F)c(F)c(F)c(F)c2F)c(C)c1NC(=O)c1ccc(COc2ccccc2Cl)o1	53*	0.4	59*	-13	18	0.5
O=C(COC(=O)CCC(=O)c1cccs1)Nc1ccc(S(=O)(=O)N2CCOCC2)cc1	21	0.1	89*	/	/	0.8
CCOC(=O)c1cc2sccc2n1Cc1ccccc1	5	1	-2	1	2	1
O=C1NC(=O)c2cc(NC(=O)C3CCCO3)ccc21 (stereo unspecified)	37	0.1	86*	-7	7	0.6
Cc1ccc(NC(=O)CN(C)C(=O)CSc2nc3ccccc3c(=O)n2Cc2ccco2)cc1	31	0.2	79*	-2	3	0.7
Cc1ccc(Cl)cc1N1CCN(S(=O)(=O)c2ccc3c(c2)OCCO3)CC1	46	0.2	80*	4	-6	0.5
CCCN1CCC(NC(=O)Nc2ccc(F)cc2F)CC1	-9	1.1	-6	-7	9	1.1
CCN1CCN(CC(=O)Nc2ccc(C)cc2C)C(=O)C1=O	24	0.5	50	2	-3	0.8
O=C(NCCc1csc(-c2ccccc2)n1)c1ccc(Br)o1	100*	0.4	61*	/	/	0
NCCCCCNC(=O)/C=N\O	-6	1	-2	-2	4	1.1
Cc1c(/C=C/C(=O)c2ccc(Cl)s2)cnn1C	/	/	/	-6	9	/
CCCCCC(C)NC(=O)c1ccoc1C (stereo unspecified)	/	/	/	7	-7	/
Cc1cc(Nc2ccccc2)n(CCO)n1	6	0.8	17	3	-3	0.9
Cc1nn2c(-n3ccnc3C)c3c(nc2c1-c1ccccc1)CCC3	90*	0.4	62*	-13	12	0.1
O=C(CSc1nnc(-c2cc3ccccc3cc2O)n1Cc1ccco1)N1CCc2ccccc2C1	57*	0.2	81*	5	-3	0.4
O=C(Nc1ccccc1Oc1ccccc1)c1ccc(Br)o1	21	0.9	7	7	-6	0.8
COc1ccc(CNC(=O)C2CC(c3cccc(OC)c3)=NO2)cc1 (stereo unspecified)	18	1.1	-13	-17	16	0.8
COc1ccc2[nH]c(=O)c(CN(Cc3ccco3)C(c3nnnn3Cc3ccccc3)C(C)C)cc2c1 (stereo unspecified)	44	0.3	70*	-1	0	0.6
Cc1c([N+](=O)[O-])c(C(=O)Nc2ccc3c(c2)OCCO3)nn1C	68*	0.9	5	12	-10	0.3
Cc1cc(C)nc(/N=C(\N)C2=C(O)CC(C)(C)CC2=O)n1	23	0.9	13	-2	3	0.8
O=C1c2ccccc2C(Nc2ccccc2)N1c1cccnc1 (stereo unspecified)	70*	0.9	14	10	-11	0.3
O=c1oc2ccccc2c(O)c1CN1CCCCC1	52*	0.1	94*	/	/	0.5
